# Measurements: the supplement of paper PMC7411054
# Where a name gives a salt, the structure may show the parent alone.
# Columns and labels:
# Conditions in all cases: treatment time: 24 h
# HepG2-GM130-SQSTM1 [1] = assay: lowest phenotypically active concentration; higher = less potent
# In short: (§1)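 Cells from fifteen gene-edited reporter lines (A549, HepG2 and WPMY1) were treated for 24 h at 0.3, 1, 3 or 9 µM and imaged live, four wells per condition. Features were normalised per well to solvent control wells. A condition deviated if ≥3 of 4 wells passed the 95th percentile of control Euclidean distances and was reproducible if its median replicate Pearson correlation beat the 95th percentile of non-replicates; phenotypic activity needed both.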
# WPMY1-GM130-SQSTM1 [2] = assay: as above
# In short: as §1
# A549-ACTB-RAB5A = assay: phenotypically active (imaging signature differs from DMSO and reproducible) at any of 0.3-9 uM (binary (1 = active, 0 = inactive)); higher = active
# In short: as §1
# A549-CANX-COX4 = assay: as above
# In short: as §1
# A549-GM130-SQSTM1 = assay: as above
# In short: as §1
# A549-TP53BP1-CLTA = assay: as above
# In short: as §1
# A549-TUBA1B-RELA = assay: as above
# In short: as §1
# HepG2-ACTB-RAB5A = assay: as above
# In short: as §1
# HepG2-CANX-COX4 = assay: as above
# In short: as §1
# HepG2-GM130-SQSTM1 [3] = assay: as above
# In short: as §1
# HepG2-TP53BP1-CLTA = assay: as above
# In short: as §1
# HepG2-TUBA1B-RELA [4] = assay: as above
# In short: as §1
# WPMY1-ACTB-RAB5A [5] = assay: as above
# In short: as §1
# WPMY1-CANX-COX4 = assay: as above
# In short: as §1
# WPMY1-GM130-SQSTM1 [6] = assay: as above
# In short: as §1
# WPMY1-TP53BP1-CLTA = assay: as above
# In short: as §1
# WPMY1-TUBA1B-RELA = assay: as above
# In short: as §1
# WPMY1-ACTB-RAB5A [7] = assay: lowest phenotypically active concentration; higher = less potent
# In short: as §1
# HepG2-TUBA1B-RELA [8] = assay: as above
# In short: as §1
SMILES,lowest phenotypically active concentration (HepG2-GM130-SQSTM1 [1]),lowest phenotypically active concentration (WPMY1-GM130-SQSTM1 [2]),phenotypically active (A549-ACTB-RAB5A),phenotypically active (A549-CANX-COX4),phenotypically active (A549-GM130-SQSTM1),phenotypically active (A549-TP53BP1-CLTA),phenotypically active (A549-TUBA1B-RELA),phenotypically active (HepG2-ACTB-RAB5A),phenotypically active (HepG2-CANX-COX4),phenotypically active (HepG2-GM130-SQSTM1 [3]),phenotypically active (HepG2-TP53BP1-CLTA),phenotypically active (HepG2-TUBA1B-RELA [4]),phenotypically active (WPMY1-ACTB-RAB5A [5]),phenotypically active (WPMY1-CANX-COX4),phenotypically active (WPMY1-GM130-SQSTM1 [6]),phenotypically active (WPMY1-TP53BP1-CLTA),phenotypically active (WPMY1-TUBA1B-RELA),lowest phenotypically active concentration (WPMY1-ACTB-RAB5A [7]),lowest phenotypically active concentration (HepG2-TUBA1B-RELA [8])
CC1(C)CC(=O)c2c(S(C)(=O)=O)sc(Cl)c2C1,1 µM,3 µM,0 (inactive),0 (inactive),0 (inactive),0 (inactive),0 (inactive),0 (inactive),0 (inactive),1 (active),0 (inactive),0 (inactive),0 (inactive),0 (inactive),1 (active),0 (inactive),0 (inactive),–,–
CCOC(=O)c1ccc(N2NC(=O)/C(=C/c3ccc([N+](=O)[O-])o3)C2=O)cc1,–,9 µM,0 (inactive),0 (inactive),0 (inactive),0 (inactive),0 (inactive),0 (inactive),0 (inactive),0 (inactive),0 (inactive),0 (inactive),0 (inactive),1 (active),1 (active),0 (inactive),0 (inactive),–,–
CC(C)C[C@H](NC(=O)OCC1c2ccccc2-c2ccccc21)C(=O)O,–,–,0 (inactive),0 (inactive),0 (inactive),0 (inactive),0 (inactive),0 (inactive),0 (inactive),0 (inactive),0 (inactive),0 (inactive),1 (active),0 (inactive),0 (inactive),0 (inactive),0 (inactive),9 µM,–
Nc1ncnc2c1c(COc1cccc(Cl)c1)nn2C1CCOCC1,–,–,0 (inactive),0 (inactive),0 (inactive),0 (inactive),0 (inactive),0 (inactive),0 (inactive),0 (inactive),1 (active),0 (inactive),0 (inactive),0 (inactive),0 (inactive),0 (inactive),0 (inactive),–,–
NCCCCNS(=O)(=O)c1ccc2c(Cl)cccc2c1 [W-13 hydrochloride],–,9 µM,0 (inactive),0 (inactive),0 (inactive),0 (inactive),0 (inactive),0 (inactive),0 (inactive),0 (inactive),0 (inactive),0 (inactive),1 (active),1 (active),1 (active),0 (inactive),1 (active),9 µM,–
COC(=O)C1=C(C)NC(C)=C(C(=O)OC)C1c1ccccc1[N+](=O)[O-] [nifedipine],–,9 µM,0 (inactive),0 (inactive),0 (inactive),0 (inactive),0 (inactive),0 (inactive),0 (inactive),0 (inactive),0 (inactive),0 (inactive),0 (inactive),0 (inactive),1 (active),0 (inactive),0 (inactive),–,–
CN/C(=C/[N+](=O)[O-])NCCSCc1csc(CN(C)C)n1 [nizatidine],–,–,0 (inactive),0 (inactive),0 (inactive),0 (inactive),0 (inactive),0 (inactive),0 (inactive),0 (inactive),1 (active),0 (inactive),0 (inactive),0 (inactive),0 (inactive),0 (inactive),0 (inactive),–,–
CCCCc1c(O)n(-c2ccccc2)n(-c2ccccc2)c1=O [phenylbutazone],–,≤ 0.3 µM,0 (inactive),0 (inactive),0 (inactive),0 (inactive),0 (inactive),0 (inactive),0 (inactive),0 (inactive),0 (inactive),0 (inactive),0 (inactive),0 (inactive),1 (active),0 (inactive),0 (inactive),–,–
CC(C)C(=O)Nc1ccc([N+](=O)[O-])c(C(F)(F)F)c1 [flutamide],–,9 µM,0 (inactive),0 (inactive),0 (inactive),0 (inactive),0 (inactive),0 (inactive),0 (inactive),0 (inactive),0 (inactive),0 (inactive),0 (inactive),0 (inactive),1 (active),0 (inactive),0 (inactive),–,–
C#CCN[C@@H]1CCc2ccccc21 [rasagiline],–,9 µM,0 (inactive),0 (inactive),0 (inactive),0 (inactive),0 (inactive),0 (inactive),0 (inactive),0 (inactive),1 (active),1 (active),0 (inactive),0 (inactive),1 (active),1 (active),0 (inactive),–,9 µM
O=C(Nc1ccccc1)N1CCC(Cc2cnc3ccccc3c2)CC1,–,–,0 (inactive),0 (inactive),0 (inactive),0 (inactive),0 (inactive),0 (inactive),0 (inactive),0 (inactive),1 (active),1 (active),0 (inactive),0 (inactive),0 (inactive),0 (inactive),0 (inactive),–,9 µM
CC(C)[C@H](N)C(=O)OCC(CO)OCn1cnc2c(=O)[nH]c(N)nc21 (stereo partly specified) [valganciclovir],–,1 µM,0 (inactive),0 (inactive),0 (inactive),0 (inactive),0 (inactive),0 (inactive),0 (inactive),0 (inactive),0 (inactive),0 (inactive),0 (inactive),0 (inactive),1 (active),0 (inactive),0 (inactive),–,–
Cn1cnc(N)c2ncnc1-2 [3-Methyladenine],–,–,0 (inactive),0 (inactive),0 (inactive),0 (inactive),0 (inactive),0 (inactive),0 (inactive),0 (inactive),0 (inactive),0 (inactive),1 (active),0 (inactive),0 (inactive),0 (inactive),0 (inactive),1 µM,–
Oc1cc(O)cc(/C=C/c2ccc(O)c(O)c2)c1 [Piceatannol],–,3 µM,0 (inactive),0 (inactive),0 (inactive),0 (inactive),0 (inactive),0 (inactive),0 (inactive),0 (inactive),0 (inactive),0 (inactive),1 (active),0 (inactive),1 (active),0 (inactive),1 (active),9 µM,–
COc1ccc(Cn2ccc3ccc(C(=O)NO)cc32)cc1,–,3 µM,0 (inactive),0 (inactive),0 (inactive),0 (inactive),0 (inactive),0 (inactive),0 (inactive),0 (inactive),0 (inactive),0 (inactive),0 (inactive),0 (inactive),1 (active),0 (inactive),0 (inactive),–,–
O=S(=O)(NCCCCCCc1ccccc1)c1cccc2c(Cl)cccc12,–,–,0 (inactive),0 (inactive),0 (inactive),0 (inactive),0 (inactive),0 (inactive),0 (inactive),0 (inactive),0 (inactive),1 (active),1 (active),1 (active),0 (inactive),0 (inactive),0 (inactive),≤ 0.3 µM,≤ 0.3 µM
CNC(=O)c1ccc(C)c(-n2c(C)cc(OCc3ccc(F)cc3F)c(Br)c2=O)c1,–,–,0 (inactive),0 (inactive),0 (inactive),0 (inactive),0 (inactive),0 (inactive),0 (inactive),0 (inactive),0 (inactive),0 (inactive),1 (active),0 (inactive),0 (inactive),0 (inactive),0 (inactive),1 µM,–
C[C@]12CC[C@@H]3c4ccc(O)cc4CC[C@H]3[C@@H]1CC[C@@H]2OC(=O)CCC1CCCC1 [estradiol cypionate],–,9 µM,0 (inactive),0 (inactive),0 (inactive),0 (inactive),0 (inactive),0 (inactive),0 (inactive),0 (inactive),0 (inactive),0 (inactive),0 (inactive),0 (inactive),1 (active),0 (inactive),0 (inactive),–,–
COc1ccnc(CS(=O)c2nc3cc(OC(F)F)ccc3[nH]2)c1OC (stereo unspecified) [pantoprazole],–,–,0 (inactive),0 (inactive),0 (inactive),0 (inactive),0 (inactive),0 (inactive),0 (inactive),0 (inactive),0 (inactive),0 (inactive),1 (active),0 (inactive),0 (inactive),0 (inactive),0 (inactive),≤ 0.3 µM,–
CNC(=C[N+](=O)[O-])NCCSCc1ccc(CN(C)C)o1 [ranitidine],1 µM,–,0 (inactive),0 (inactive),0 (inactive),0 (inactive),0 (inactive),0 (inactive),0 (inactive),1 (active),0 (inactive),0 (inactive),0 (inactive),0 (inactive),0 (inactive),0 (inactive),0 (inactive),–,–
CC(CCc1ccc(O)cc1)NCCc1ccc(O)c(O)c1 (stereo unspecified) [Dobutamine hydrochloride],–,3 µM,0 (inactive),0 (inactive),0 (inactive),0 (inactive),0 (inactive),0 (inactive),0 (inactive),0 (inactive),0 (inactive),0 (inactive),0 (inactive),0 (inactive),1 (active),0 (inactive),0 (inactive),–,–
CCCN[C@H]1CCc2nc(N)sc2C1 [pramipexole],–,9 µM,0 (inactive),0 (inactive),0 (inactive),0 (inactive),0 (inactive),0 (inactive),0 (inactive),0 (inactive),0 (inactive),0 (inactive),0 (inactive),0 (inactive),1 (active),0 (inactive),0 (inactive),–,–
NC(=O)c1ccc(I)c([N+](=O)[O-])c1,9 µM,–,0 (inactive),0 (inactive),0 (inactive),0 (inactive),0 (inactive),0 (inactive),0 (inactive),1 (active),0 (inactive),0 (inactive),0 (inactive),0 (inactive),0 (inactive),0 (inactive),0 (inactive),–,–
